From PubChem
ALDH1A1 block: ALDH1A1 (human) enzyme inhibition | Potency, µM (titrated, usually from 75.3 µM), without a hit: at the top dose activity, negative = inhibition, hits mostly inhibitors | AID 1030 | Purified ALDH1A1, NADH fluorescence, propionaldehyde substrate | 220,000 compounds, 7.3% hits;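 also: potency is read from the fitted curve at half-maximal effect; plate controls were no enzyme wells and a reference inhibitor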
ALOX12 inhib: inhibitors of human 12-lipoxygenase (ALOX12); 150,000 compounds, 0.12% hits; P18054; purified 12-hLO, xylenol orange hydroperoxide absorbance; Potency, µM (series often up to 57.1 µM), inactives show at the highest dose activity change, negative = inhibition, actives largely listed as inhibitors; AID 1452; active = well fitted inhibition curve with a large enough effect; inconclusive = small, poorly fitted or top-dose-only effect; also: potency is read from the fitted curve at half-maximal effect; nearly all actives have a fitted effect of over 55% in size
Target sequence (P18054 whole entry, looked up): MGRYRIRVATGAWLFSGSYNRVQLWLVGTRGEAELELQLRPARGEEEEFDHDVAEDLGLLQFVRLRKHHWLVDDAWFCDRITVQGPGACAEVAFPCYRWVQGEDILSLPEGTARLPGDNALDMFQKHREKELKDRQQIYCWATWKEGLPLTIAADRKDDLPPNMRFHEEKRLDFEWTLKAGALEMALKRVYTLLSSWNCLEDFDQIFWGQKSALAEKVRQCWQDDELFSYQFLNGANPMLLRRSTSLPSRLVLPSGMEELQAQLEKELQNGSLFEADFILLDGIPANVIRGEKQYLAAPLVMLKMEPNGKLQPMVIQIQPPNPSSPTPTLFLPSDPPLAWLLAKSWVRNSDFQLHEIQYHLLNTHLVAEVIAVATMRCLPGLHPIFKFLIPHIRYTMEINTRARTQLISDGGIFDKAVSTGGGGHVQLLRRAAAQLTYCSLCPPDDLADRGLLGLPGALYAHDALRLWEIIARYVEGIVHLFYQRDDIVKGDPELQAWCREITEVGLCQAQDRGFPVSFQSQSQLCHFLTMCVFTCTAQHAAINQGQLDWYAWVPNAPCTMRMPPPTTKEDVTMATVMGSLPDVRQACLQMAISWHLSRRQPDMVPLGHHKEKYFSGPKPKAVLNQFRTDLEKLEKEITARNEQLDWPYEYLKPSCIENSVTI
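150 nM 12hLO, 25 mM Hepes pH 7.0 + 0.01% Triton X-100; cpd preinc 15 min RT; 40 uM arachidonic acid, 30 min RT; Fe-XO 30 min; A573/A405 ratio as read-out.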
PNC inhibitor: perinucleolar compartment assembly inhibition; PC3M PTB-GFP, PNC prevalence imaging, 16 h; active compounds read low; activity change (PNC), negative = inhibition, % at 10 µM; 140,000 compounds, 3.1% hits; AID 2417;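 active = readout at or below -70, meaning at least 70% loss of cells showing the perinucleolar compartment, a nuclear body marking cancer cells; inconclusive = readout between -30 and a set limit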;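 also: plate controls were DMSO wells for no effect and camptothecin positive control wells for full effect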
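PC3M cells stably expressing PTB-GFP, 750–1000 cells/well, treated 16 h at 37 °C with compound (23 nl of library stock), in duplicate. After paraformaldehyde fixation and Hoechst stain, imaged at 20x; PNC prevalence scored by image analysis.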
LMNA splice mod: changes lamin A minigene splicing in HeLa cells. HeLa LMNA splicing GFP/RFP minigene ratio, 48 h. Potency, µM (highest dose often 46.1 µM), for the others: top-dose ratio change, negative = inhibition, usual class: inhibitors. 200,000 compounds, 0.01% hits. AID 1487; active = well fitted inhibition curve with a large enough effect in the signal ratio, with a control signal flat, not every such curve was filed as active; inconclusive = small, poorly fitted or top-dose-only effect, or effect the other way, or a change in a side signal; the % refers to the signal ratio; also: potency is read from the fitted curve at half-maximal effect
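Read-out is the ratio of GFP to DsRed2 object intensity, acquired by 488 nm laser-scanning cytometry on HeLa lamin A-EGFP minigene reporter cells. Compound incubation 48 hrs at 37 °C in Opti-MEM with 2% FBS; DMSO 0.5% final.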
HPGD inh: inhibitors of human 15-hydroxyprostaglandin dehydrogenase (HPGD); Potency, µM, for inactives: at the top dose activity change, negative = inhibition, usual class: inhibitors; purified HPGD, NADH fluorescence kinetic, PGE2 substrate; AID 894; 150,000 compounds, 4.3% hits; P15428; also: potency is read from the fitted curve at half-maximal effect
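20 nM HPGD preincubated 15 min at room temperature with compound in 50 mM Tris-HCl pH 8, 0.01% Tween 20. Started with 1 mM NAD+ and 30 uM prostaglandin E2; NADH fluorescence (360/450 nm) read 5 times over 30-s intervals, last minus first.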
An asterisk follows results filed as active; ? = inconclusive; . = no result shown; [ ] = dose if it differs, or a comment. In the library only some 10% were active in any assay of this set; here they are far more common. Unless noted, calls follow the shape of the dose curve; as a rule, active = well fitted inhibition curve with a large enough effect (not every such curve was filed as active); inconclusive = small, poorly fitted or top-dose-only effect, or another doubt; inactive = no such curve, though single readings can be large or run the other way. Unless noted, % is scaled to controls: 0 for no effect and ±100 for the full control effect.

SMILES	ALDH1A1 block	ALOX12 inhib	PNC inhibitor	LMNA splice mod	HPGD inh
CC(C)=C1CCC(C)CC1=O (configuration not stated)	1.4%	-7.4%	.	.	-9.1%
CCCCN(C(=O)CN1CCOCC1)c1c(N)n(CC(C)C)c(=O)[nH]c1=O	10.0%	-6.2%	-81.2*	-13.1%	.
CCN(CC)c1ccc2c(c1)CCCN2	25.1µM*	-1.8%	-5.2	?	-9.6%
CCOC(=O)c1cc(-c2ccc(C#N)cc2)nc2c1c(C)nn2CCC#N	?	7.1%	-111.3*	4.2%	?
Cc1ccc(Nc2nc(N)nc(CN3CCN(Cc4ccc5c(c4)OCO5)CC3)n2)cc1C	7.94µM*	.	.	12.8%[46 µM]	.
O=C(CCSc1ccc(Cl)cc1)N1CCCCCC1	-6.7%	-10.1%	-24.7	-0.3%	10µM*
Cc1[nH]n(-c2ccccc2)c(=O)c1C=Nc1ccc(S(=O)(=O)Nc2nccs2)cc1	12.6µM*	.	.	.	.
CC(=O)c1cccc(NC(=O)Nc2ccc(C(=O)N3CCCC3)cc2)c1	14.1µM*	0.2%	-2.8	17.1%	1.12µM*
O=C(Nc1ccc(-n2nncc2-c2ccco2)cc1)c1cc2ccccc2oc1=O	-11.8%	-2.5%	36.7	?	-17.9%
CCCCOC(=O)c1ccc(NC(=O)CSCc2n[nH]c(=O)[nH]2)cc1	12.6µM*	1.1%	7.5	13.6%	-14.7%
O=C(c1ccco1)n1c(=S)nc2ccccn21	20µM*	-4.5%	-12.9	2.0%	11.2µM*
O=C(CC1(O)C(=O)Nc2ccccc21)c1ccc(-n2cccc2)cc1 (configuration not stated)	?	7.2%	?	5.3%	-20.7%
Cc1ccc(-c2nnc3ccc(SCC(=O)Nc4cc(C)on4)nn23)cc1	1.6%	-2.5%	-0.9	4.6%	-25.9%
Cc1ccc(NC(=S)Nc2cc(C(=O)O)ccc2N2CC3CC(C2)c2cccc(=O)n2C3)cc1C (configuration not stated)	28.2µM*	.	.	.	.
Cc1c(C(=O)N2CCCCC2C)sc2ncnc(N3CCc4ccccc4C3)c12 (configuration not stated)	7.94µM*	.	.	.	.
CC(C)NC(=O)CC(c1ccccc1)c1cc(Br)ccc1O (configuration not stated)	2.3%	-9.6%	?	-11.5%	25.1µM*
Cc1cc(NS(=O)(=O)c2ccc(NC(=O)CCCC(=O)O)cc2)nc(C)n1	-3.2%	2.7%	-88.4*	-8.3%	-1.5%
CCOC(=O)c1[nH]nc(-c2cc(CC)c(O)cc2O)c1-c1cscn1	8.91µM*	-18.7%	-17.5	?	-8.3%
O=C(NCc1ccccc1Cl)c1ccc2c(c1)N(Cc1ccccc1)C(=O)CS2	.	.	.	2.9%[46 µM]	.
COC(=O)c1cn(C(=O)c2ccccc2)c2ccccc12	6.31µM*	.	.	.	.
CC[C@@H]1C(c2cccc(C)c2)=NN(c2ccc(Br)cc2)[C@H]1C(=O)N1CCOC1=O	?	-4.4%[0.00818 µM]	.	.	?
CC1(C)OC2C[C@](O)(C(N)=O)C[C@H](O)[C@H]2O1 (some centres not stated)	6.5%	-0.1%	.	.	-0.4%
COc1ccc(OCC(=O)NNC(=O)c2cccnc2)cc1	-10.4%	-0.5%	11.7	-5.5%	-15.3%
O=c1cc(-c2ccc(F)cc2F)[nH]c2ccc(F)cc12	-8.6%[120 µM]	0.2%[0.00818 µM]	.	.	-23.1%
Cc1ccc(CNC(=O)CNS(=O)(=O)c2cccs2)cc1	.	.	.	3.6%[46 µM]	.
SMILES	ALDH1A1 block	ALOX12 inhib	PNC inhibitor	LMNA splice mod	HPGD inh
O=C1N/C(=N/Nc2ccccc2)S/C1=C\c1ccccc1	5.62µM*	?	26.9	8.3%	10µM*
C=CCOc1ccc(C(=O)N(Cc2ccc(N(C)C)cc2)C2CCS(=O)(=O)C2)cc1 (configuration not stated)	10µM*	0.7%	32.6	0.1%	-15.0%
O=C1CC(NCCC2=CCCCC2)C(=O)N1c1cccc(Cl)c1Cl (configuration not stated)	5.62µM*	-0.2%	-12.3	-11.0%	-14.8%
Cc1ccc(Nc2ccc(NCc3ccccc3)nn2)cc1C	-3.9%	-1.6%	21.8	-9.9%	-23.5%
Cc1nc(Nc2ccc(Cl)cc2)cc(-c2ccccc2)n1	.	.	.	5.4%[46 µM]	.
O=C(COC(=O)/C=C/C(=O)OCC(=O)NC12CC3CC(CC(C3)C1)C2)NC12CC3CC(CC(C3)C1)C2	3.98µM*	2.1%	7.2	?	-17.6%
CCc1ccc(NC(=O)c2cc3c(COC(C)=O)cnc(C)c3oc2=O)cc1	.	.	.	-16.5%[46 µM]	.
CC(=O)c1[nH]c(C)c(C(=O)NCc2ccc(Cl)cc2)c1C	.	.	.	-2.4%[46 µM]	.
COc1ncc2nc(-c3cccs3)c(=O)n(CCc3ccccc3)c2n1	?	.	.	25.2%	.
Cc1ccc(OCC(=O)Nc2ccc3nc(SCCOc4ccccc4)sc3c2)cc1	.	.	.	8.7%[46 µM]	.
O=C(CNC(=S)N(Cc1ccccc1F)C1CCCCC1)NCC1CCCO1 (configuration not stated)	7.08µM*	.	.	.	.
COc1ccc(NCC(=O)Nc2ccc(Cl)cc2C)c(OC)c1	4.47µM*	-2.6%	?	-2.0%	7.94µM*
CCOCCCNC(=O)c1ccccc1SCC	-4.7%	-4.0%	9.8	-9.6%	?
O=C(Nc1ccc2nc(SCC(=O)N3CCCC3)sc2c1)c1ccccc1	.	.	.	25.2%[46 µM]	.
O=C(CCCCCN1C(=O)c2ccccc2C1=O)Nc1ccc(S(=O)(=O)N2CCCCC2)cc1	-12.2%	-0.3%	42.6	7.9%	-8.2%
CCN(CC)S(=O)(=O)c1ccc(C(=O)NCC(c2ccc(OC)cc2)N2CCOCC2)cc1 (configuration not stated)	0.708µM*	.	.	-18.9%[46 µM]	.
Cc1ccc(-c2n[nH]c(=O)c3ccccc23)cc1S(=O)(=O)NCCN1CCOCC1	2.1%	-1.9%	-24.0	6.4%	12.6µM*
Cc1cc(C(=O)N/N=C2\CC(=O)CC(C)(C)C2)c(C)n1-c1ccc(F)cc1	28.2µM*	-5.8%	47.2	?	-9.6%
c1ccc(-c2nnc(SCC3CCCO3)nc2-c2ccccc2)cc1 (configuration not stated)	12.6µM*	.	.	.	.
CN(C)Cc1ccc(-c2cc3onc(-c4ccccc4)c3c(=O)n2C)cc1	-4.2%[13.5 µM]	3.8%[11.4 µM]	.	.	-2.0%
O=C(CSCCO)Nc1ccccc1	5.8%	-1.4%	-10.7	-9.7%	-20.6%
Cc1ccc2cc(CCNC(=O)c3ccc(S(=O)(=O)N4CCCCC4)cc3)c(=O)[nH]c2c1	14.1µM*	.	.	.	.
